These results are taken from article PMC7862700, “An all-to-all approach to the identification of sequence-specific readers for epigenetic DNA modifications on cytosine”.

Assay in all cases: DAPPL (digital affinity profiling via proximity ligation, sequencing); 10 mM Tris-HCl pH 7.5, 50 mM NaCl, 1 mM DTT, 4% glycerol, room temperature, 30 min; GST-TFs on glutathione beads, 16-mer random dsDNA library, 0.1% formaldehyde crosslink after washing; high values mean tight binding
For one experiment, the target named is T1, FEV (Homo sapiens, UniProt Q99581 1-238).
T1 sequence: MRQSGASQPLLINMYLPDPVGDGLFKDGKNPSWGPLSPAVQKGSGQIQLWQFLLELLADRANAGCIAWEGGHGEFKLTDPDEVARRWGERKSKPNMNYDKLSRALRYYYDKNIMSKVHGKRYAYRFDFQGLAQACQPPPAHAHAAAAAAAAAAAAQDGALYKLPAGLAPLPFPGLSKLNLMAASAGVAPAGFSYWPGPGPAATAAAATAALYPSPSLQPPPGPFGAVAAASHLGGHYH
To be noted: protein: recombinant; tags: N-terminal GST; dsDNA, one strand shown. In a few lines:
(§1)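 Yeast served to express human transcription factors as GST fusions, which were then captured on glutathione beads and labelled with DNA barcodes. Pooled with a tag-only sample, they were incubated with 200 nmole of a 16-mer random double-stranded DNA library for 30 min at room temperature in Tris/NaCl/DTT/glycerol buffer, washed, crosslinked with 0.1% formaldehyde, ligated by proximity, amplified by PCR and sequenced. Dividing each hexamer's read frequency for a factor by its frequency for the tag-only sample gives the binding signal.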

The next experiment deals with ETV5 (Homo sapiens, UniProt P41161 1-510). The following applies: protein: recombinant; tags: N-terminal GST; dsDNA, one strand shown. In a few lines: as §1
Chain of ETV5 (P41161 whole entry): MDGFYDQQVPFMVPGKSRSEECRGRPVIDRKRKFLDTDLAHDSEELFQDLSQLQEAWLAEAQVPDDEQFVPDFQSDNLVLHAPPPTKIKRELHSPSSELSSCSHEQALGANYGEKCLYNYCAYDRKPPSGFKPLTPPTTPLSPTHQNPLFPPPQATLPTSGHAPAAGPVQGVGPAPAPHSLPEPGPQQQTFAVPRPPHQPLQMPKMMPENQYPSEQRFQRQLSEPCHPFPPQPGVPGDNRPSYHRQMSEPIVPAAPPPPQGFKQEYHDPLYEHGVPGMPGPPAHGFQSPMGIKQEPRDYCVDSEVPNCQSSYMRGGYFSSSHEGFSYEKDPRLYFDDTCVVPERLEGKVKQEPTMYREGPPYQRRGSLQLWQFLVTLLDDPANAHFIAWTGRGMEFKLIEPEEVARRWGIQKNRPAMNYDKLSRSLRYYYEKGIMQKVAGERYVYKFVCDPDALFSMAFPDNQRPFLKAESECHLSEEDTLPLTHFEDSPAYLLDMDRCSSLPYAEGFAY
Another experiment has as its target HSF1 (Homo sapiens, UniProt Q00613 1-529). The following applies: protein: recombinant; tags: N-terminal GST; chain copies: 3; dsDNA, one strand shown. The method in brief:
as §1

The next experiment has as its target T2, SPIC (Homo sapiens, UniProt Q8N5J4 1-248).
T2 sequence: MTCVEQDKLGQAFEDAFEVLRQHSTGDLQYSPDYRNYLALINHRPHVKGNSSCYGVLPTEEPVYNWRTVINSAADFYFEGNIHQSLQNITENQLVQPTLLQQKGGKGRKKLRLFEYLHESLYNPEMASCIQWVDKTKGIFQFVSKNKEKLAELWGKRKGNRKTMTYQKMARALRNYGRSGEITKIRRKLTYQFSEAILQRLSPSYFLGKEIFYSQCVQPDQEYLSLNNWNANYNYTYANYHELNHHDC
To be noted: protein: recombinant; tags: N-terminal GST; dsDNA, one strand shown. The method in brief: as §1

The target of a further experiment is ELF4 (Homo sapiens, UniProt Q99607 1-663). The following applies: protein: recombinant; tags: N-terminal GST; dsDNA, one strand shown. In a few lines: as §1
Chain of ELF4 (Q99607 whole entry): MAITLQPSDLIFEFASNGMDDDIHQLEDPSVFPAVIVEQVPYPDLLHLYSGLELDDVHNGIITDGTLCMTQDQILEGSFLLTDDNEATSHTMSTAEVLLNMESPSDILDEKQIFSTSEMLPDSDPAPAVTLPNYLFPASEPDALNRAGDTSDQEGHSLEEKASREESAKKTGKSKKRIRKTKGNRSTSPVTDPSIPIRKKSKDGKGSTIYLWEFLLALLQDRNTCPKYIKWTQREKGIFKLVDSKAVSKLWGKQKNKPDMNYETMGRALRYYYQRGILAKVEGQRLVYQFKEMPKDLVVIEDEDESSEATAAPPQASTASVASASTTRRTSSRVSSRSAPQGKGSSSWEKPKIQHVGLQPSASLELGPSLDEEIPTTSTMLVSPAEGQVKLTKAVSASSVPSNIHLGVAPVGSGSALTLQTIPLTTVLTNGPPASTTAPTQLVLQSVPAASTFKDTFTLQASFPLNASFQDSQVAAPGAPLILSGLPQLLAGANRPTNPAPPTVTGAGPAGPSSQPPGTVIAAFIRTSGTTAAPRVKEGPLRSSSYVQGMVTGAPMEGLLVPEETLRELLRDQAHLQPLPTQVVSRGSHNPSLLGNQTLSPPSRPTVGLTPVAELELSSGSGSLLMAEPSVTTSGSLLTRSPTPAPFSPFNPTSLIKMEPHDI
A further experiment addresses T3, ELK4 (Homo sapiens, UniProt P28324-2 1-405).
T3 sequence: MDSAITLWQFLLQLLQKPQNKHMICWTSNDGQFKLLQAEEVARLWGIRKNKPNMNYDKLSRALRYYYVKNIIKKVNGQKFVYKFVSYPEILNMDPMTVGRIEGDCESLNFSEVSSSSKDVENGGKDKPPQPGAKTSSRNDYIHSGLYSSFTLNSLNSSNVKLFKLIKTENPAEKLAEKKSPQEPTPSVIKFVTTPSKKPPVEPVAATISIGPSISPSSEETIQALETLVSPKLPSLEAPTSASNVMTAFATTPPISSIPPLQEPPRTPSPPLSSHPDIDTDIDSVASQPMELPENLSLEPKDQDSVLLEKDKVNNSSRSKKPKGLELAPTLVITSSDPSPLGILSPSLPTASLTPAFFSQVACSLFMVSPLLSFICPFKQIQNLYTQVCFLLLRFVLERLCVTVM
To be noted: protein: recombinant; tags: N-terminal GST; dsDNA, one strand shown. In a few lines: as §1

A further experiment addresses T4, ETV2 (Homo sapiens, UniProt O00321 1-342).
T4 sequence: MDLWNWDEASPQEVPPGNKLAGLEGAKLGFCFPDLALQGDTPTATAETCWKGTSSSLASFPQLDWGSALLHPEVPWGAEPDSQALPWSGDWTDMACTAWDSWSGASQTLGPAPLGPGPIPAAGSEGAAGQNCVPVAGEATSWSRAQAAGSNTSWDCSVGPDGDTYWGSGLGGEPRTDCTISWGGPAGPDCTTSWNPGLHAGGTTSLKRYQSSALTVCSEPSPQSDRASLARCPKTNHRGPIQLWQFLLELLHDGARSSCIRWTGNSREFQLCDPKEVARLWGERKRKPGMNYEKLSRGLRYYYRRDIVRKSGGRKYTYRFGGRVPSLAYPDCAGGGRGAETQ
The following applies: protein: recombinant; tags: N-terminal GST; dsDNA, one strand shown. In a few lines: as §1

For another experiment, the target named is T5, ELF3 (Homo sapiens, UniProt P78545 1-371).
T5 sequence: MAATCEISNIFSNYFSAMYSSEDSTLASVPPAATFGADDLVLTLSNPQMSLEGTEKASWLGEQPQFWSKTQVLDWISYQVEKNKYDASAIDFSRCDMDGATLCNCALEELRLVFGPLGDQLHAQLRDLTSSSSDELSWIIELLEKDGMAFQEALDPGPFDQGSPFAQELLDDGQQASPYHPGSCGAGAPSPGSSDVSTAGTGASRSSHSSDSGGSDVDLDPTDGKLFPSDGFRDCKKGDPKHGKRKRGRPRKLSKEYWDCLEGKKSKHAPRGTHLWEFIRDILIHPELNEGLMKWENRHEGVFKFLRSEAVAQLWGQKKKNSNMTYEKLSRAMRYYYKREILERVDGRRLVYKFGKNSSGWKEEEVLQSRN
To be noted: protein: recombinant; tags: N-terminal GST; dsDNA, one strand shown. The method in brief: as §1

The target in a further experiment is CRX (Homo sapiens, UniProt O43186 1-299). To be noted: protein: recombinant; tags: N-terminal GST; dsDNA, one strand shown. In a few lines: as §1
Chain of CRX (O43186 whole entry): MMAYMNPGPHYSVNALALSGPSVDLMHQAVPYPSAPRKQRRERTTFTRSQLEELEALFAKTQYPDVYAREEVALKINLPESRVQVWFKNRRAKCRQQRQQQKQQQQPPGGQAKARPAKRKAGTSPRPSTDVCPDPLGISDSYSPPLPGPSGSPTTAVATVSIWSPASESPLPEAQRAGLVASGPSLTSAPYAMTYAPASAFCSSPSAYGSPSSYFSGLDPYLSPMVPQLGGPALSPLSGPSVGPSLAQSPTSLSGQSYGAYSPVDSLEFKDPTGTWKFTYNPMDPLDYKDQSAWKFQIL
The next experiment has as its target ETV1 (Homo sapiens, UniProt P50549 1-477). To be noted: protein: recombinant; tags: N-terminal GST; dsDNA, one strand shown. In a few lines:
as §1

The next experiment addresses T6, ERF (Homo sapiens, UniProt P50548 1-548).
T6 sequence: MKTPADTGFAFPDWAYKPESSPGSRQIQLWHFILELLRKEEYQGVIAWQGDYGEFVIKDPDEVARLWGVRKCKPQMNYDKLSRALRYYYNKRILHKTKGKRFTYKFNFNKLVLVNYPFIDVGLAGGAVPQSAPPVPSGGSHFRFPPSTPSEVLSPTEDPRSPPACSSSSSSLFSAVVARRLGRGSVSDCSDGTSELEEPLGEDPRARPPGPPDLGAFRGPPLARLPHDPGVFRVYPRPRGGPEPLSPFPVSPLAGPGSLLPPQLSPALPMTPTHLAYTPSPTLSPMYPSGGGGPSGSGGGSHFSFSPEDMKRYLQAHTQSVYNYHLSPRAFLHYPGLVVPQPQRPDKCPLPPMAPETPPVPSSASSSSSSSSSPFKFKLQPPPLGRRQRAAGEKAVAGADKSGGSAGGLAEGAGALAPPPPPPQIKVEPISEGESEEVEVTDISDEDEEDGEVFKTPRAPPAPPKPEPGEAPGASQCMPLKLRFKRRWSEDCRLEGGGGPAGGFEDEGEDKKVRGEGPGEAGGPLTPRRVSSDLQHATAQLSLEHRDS
The following applies: protein: recombinant; tags: N-terminal GST; dsDNA, one strand shown. In a few lines: as §1

Another experiment addresses T7, ETV3L (Homo sapiens, UniProt Q6ZN32 1-361).
T7 sequence: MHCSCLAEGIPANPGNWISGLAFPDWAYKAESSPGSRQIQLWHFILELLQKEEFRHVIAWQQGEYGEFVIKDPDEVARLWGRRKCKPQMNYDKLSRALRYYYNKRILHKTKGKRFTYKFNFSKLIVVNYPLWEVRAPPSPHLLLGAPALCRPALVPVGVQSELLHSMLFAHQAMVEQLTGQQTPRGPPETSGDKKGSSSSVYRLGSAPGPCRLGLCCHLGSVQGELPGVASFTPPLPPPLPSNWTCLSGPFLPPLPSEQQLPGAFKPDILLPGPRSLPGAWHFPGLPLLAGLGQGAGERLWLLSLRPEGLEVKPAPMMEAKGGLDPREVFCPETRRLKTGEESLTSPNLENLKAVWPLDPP
The following applies: protein: recombinant; tags: N-terminal GST; dsDNA, one strand shown. In a few lines: as §1

The next experiment deals with T8, ETS2 (Homo sapiens, UniProt P15036 1-469).
T8 sequence: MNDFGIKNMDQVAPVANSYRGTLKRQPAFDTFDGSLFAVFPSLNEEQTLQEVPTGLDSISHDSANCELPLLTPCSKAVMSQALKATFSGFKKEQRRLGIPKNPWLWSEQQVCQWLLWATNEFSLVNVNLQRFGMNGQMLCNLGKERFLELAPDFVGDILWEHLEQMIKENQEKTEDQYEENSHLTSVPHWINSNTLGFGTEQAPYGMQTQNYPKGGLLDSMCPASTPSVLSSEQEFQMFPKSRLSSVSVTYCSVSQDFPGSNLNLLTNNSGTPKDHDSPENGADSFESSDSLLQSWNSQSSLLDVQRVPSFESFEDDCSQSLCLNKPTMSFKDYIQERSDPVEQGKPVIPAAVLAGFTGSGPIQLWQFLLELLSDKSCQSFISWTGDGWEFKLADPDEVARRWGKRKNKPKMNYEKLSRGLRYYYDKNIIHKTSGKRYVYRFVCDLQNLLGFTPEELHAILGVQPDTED
To be noted: protein: recombinant; tags: N-terminal GST; dsDNA, one strand shown. The method in brief: as §1

The next experiment has as its target T9, SPDEF (Homo sapiens, UniProt O95238 1-335).
T9 sequence: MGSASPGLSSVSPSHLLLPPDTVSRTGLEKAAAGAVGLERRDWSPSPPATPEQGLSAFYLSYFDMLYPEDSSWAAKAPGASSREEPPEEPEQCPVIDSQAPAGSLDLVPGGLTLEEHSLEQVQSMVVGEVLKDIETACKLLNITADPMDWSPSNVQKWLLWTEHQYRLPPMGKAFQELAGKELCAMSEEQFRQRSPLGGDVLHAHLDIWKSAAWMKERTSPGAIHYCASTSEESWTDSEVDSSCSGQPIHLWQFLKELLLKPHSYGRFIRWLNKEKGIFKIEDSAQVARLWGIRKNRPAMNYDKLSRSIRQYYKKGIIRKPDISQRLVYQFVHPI
The following applies: protein: recombinant; tags: N-terminal GST; dsDNA, one strand shown. In a few lines: as §1

The next experiment has as its target T10, ETV7 (Homo sapiens, UniProt Q9Y603 1-341).
T10 sequence: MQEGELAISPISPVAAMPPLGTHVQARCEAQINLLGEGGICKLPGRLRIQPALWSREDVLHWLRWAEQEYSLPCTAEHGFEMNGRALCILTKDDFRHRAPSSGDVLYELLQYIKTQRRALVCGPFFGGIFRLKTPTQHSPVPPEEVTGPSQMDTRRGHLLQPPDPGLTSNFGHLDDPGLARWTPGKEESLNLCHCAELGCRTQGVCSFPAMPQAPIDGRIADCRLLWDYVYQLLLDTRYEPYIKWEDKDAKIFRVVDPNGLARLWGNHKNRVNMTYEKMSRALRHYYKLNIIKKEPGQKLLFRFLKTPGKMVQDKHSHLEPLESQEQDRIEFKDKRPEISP
To be noted: protein: recombinant; tags: N-terminal GST; dsDNA, one strand shown. In a few lines: as §1

The target in a further experiment is T11, ELF5 (Homo sapiens, UniProt Q9UKW6-2 1-255).
T11 sequence: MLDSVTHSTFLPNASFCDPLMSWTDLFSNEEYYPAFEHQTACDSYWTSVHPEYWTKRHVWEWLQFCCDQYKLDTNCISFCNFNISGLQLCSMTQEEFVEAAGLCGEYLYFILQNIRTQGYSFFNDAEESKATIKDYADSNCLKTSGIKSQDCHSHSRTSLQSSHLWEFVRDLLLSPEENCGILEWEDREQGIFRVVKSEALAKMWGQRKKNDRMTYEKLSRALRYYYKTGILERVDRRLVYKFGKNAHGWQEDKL
The following applies: protein: recombinant; tags: N-terminal GST; dsDNA, one strand shown. In a few lines: as §1

In another experiment the target is T12, ETV3 (Homo sapiens, UniProt P41162-2 1-143).
T12 sequence: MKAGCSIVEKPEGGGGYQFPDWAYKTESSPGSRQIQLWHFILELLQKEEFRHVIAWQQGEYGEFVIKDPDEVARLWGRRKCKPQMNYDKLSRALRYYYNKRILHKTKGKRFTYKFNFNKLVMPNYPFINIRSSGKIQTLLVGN
The following applies: protein: recombinant; tags: N-terminal GST; dsDNA, one strand shown. In a few lines: as §1

In a further experiment the target is ETV6 (Homo sapiens, UniProt P41212 1-452). To be noted: protein: recombinant; tags: N-terminal GST; dsDNA, one strand shown. The method in brief: as §1
Chain of ETV6 (P41212 whole entry): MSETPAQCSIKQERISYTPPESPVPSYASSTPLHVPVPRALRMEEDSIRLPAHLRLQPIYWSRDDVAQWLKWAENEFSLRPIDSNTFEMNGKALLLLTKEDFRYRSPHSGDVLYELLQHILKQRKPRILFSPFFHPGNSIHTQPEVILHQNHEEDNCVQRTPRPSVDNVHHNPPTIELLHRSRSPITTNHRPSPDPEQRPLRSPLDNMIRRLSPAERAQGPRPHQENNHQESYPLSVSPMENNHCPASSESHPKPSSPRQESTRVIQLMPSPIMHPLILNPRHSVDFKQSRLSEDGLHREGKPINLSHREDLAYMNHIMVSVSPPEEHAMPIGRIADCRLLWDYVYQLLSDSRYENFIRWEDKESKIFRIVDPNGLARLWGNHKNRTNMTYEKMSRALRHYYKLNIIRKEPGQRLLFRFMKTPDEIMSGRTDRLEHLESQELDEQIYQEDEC

Chain of HSF1 (Q00613 whole entry): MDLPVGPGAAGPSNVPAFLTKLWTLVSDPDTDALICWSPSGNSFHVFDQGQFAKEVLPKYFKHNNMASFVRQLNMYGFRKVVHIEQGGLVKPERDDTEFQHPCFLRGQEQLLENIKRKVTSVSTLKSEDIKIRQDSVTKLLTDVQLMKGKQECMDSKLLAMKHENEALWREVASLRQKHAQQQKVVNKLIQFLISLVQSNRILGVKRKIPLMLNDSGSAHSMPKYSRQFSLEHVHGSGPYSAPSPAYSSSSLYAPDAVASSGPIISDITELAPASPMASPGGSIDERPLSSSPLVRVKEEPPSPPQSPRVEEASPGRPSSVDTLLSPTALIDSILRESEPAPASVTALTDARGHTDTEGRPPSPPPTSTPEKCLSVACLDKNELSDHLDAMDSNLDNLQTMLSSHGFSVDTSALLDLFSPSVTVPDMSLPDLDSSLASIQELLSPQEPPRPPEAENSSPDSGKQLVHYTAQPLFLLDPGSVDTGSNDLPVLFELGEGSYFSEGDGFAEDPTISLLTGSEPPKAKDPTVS
Chain of ETV1 (P50549 whole entry): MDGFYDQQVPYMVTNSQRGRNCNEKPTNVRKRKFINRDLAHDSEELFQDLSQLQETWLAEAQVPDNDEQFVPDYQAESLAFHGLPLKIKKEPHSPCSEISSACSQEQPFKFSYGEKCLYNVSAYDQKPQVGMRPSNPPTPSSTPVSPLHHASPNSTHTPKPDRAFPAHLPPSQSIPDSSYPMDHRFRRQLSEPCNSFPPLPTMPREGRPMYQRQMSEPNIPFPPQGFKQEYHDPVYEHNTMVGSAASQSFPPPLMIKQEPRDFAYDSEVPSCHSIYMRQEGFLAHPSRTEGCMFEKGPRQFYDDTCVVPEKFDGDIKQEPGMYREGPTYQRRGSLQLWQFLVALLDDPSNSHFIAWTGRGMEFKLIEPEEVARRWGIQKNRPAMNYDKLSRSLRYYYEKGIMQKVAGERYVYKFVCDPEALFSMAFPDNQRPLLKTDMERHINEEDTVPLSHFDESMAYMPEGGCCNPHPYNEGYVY

Regarding AAACTA, the binding signal with FEV was 1.29 fold enrichment (6-mer frequency, TF over GST control); with ETV5, 1.3 fold enrichment (6-mer frequency, TF over GST control); with HSF1, 1.31 fold enrichment (6-mer frequency, TF over GST control); in the experiment with SPIC it was 1.18 fold enrichment (6-mer frequency, TF over GST control); with ELF4, 1.33 fold enrichment (6-mer frequency, TF over GST control); with ELK4, 1.22 fold enrichment (6-mer frequency, TF over GST control). Besides, the binding signal with ETV2 was 1.29 fold enrichment (6-mer frequency, TF over GST control); in the experiment with ELF3, 1.09 fold enrichment (6-mer frequency, TF over GST control); in the experiment with CRX it was 1.35 fold enrichment (6-mer frequency, TF over GST control); in the experiment with ETV1, 1.36 fold enrichment (6-mer frequency, TF over GST control); in the experiment with ERF, 1.29 fold enrichment (6-mer frequency, TF over GST control); with ETV3L, 1.27 fold enrichment (6-mer frequency, TF over GST control). In addition, the binding signal is 1.35 fold enrichment (6-mer frequency, TF over GST control) with ETS2; 1.29 fold enrichment (6-mer frequency, TF over GST control) in the experiment with SPDEF; 1.31 fold enrichment (6-mer frequency, TF over GST control) with ETV7; 1.32 fold enrichment (6-mer frequency, TF over GST control) in the experiment with ELF5; 1.24 fold enrichment (6-mer frequency, TF over GST control) with ETV3; 1.25 fold enrichment (6-mer frequency, TF over GST control) with ETV6.
